Screening data from PubChem BioAssay.
TDP1 cell CPT – qHTS for Inhibitors of human tyrosyl-DNA phosphodiesterase 1 (TDP1): qHTS in cells in presence of CPT; chicken DT40 Tdp1-/-;hTDP1 cells + 20 nM CPT, ATP luminescence, 48 h; Potency, µM (doses to about 46.2 µM), for the others: top-dose activity change, negative = growth inhibition, usual class: inhibitors; actives 12% (n = 420,000); also: potency is read from the fitted curve at half-maximal effect; nearly all actives have a fitted effect of over 55% in size
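Cell growth measured by CellTiter-Glo luminescence after a minimum 48 h, 37 C compound exposure with 20 nM CPT in Tdp1-knockout DT40 cells stably expressing hTDP1, seeded 400/well; qHTS titration format.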
DT40 TDP1 no CPT – qHTS for Inhibitors of human tyrosyl-DNA phosphodiesterase 1 (TDP1): qHTS in cells in absence of CPT; AID 686978, 2013; actives 15% (n = 420,000); Potency, µM (doses to about 46.2 µM), without a hit: at the highest dose activity change, negative = growth inhibition, most hits filed as inhibitors; DT40 Tdp1-/- hTDP1 cells, no CPT, ATP luminescence, 48 h; also: potency is read from the fitted curve at half-maximal effect; nearly all actives have a fitted effect of over 55% in size
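Readout: luminescence from CellTiter-Glo after 30 min in the dark at RT. Cells: DT40 Tdp1-/- with stable hTDP1, 400/well. Exposure: compounds alone, ≥48 hr, 37 °C.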
HT1080NT lethal – qHTS for induction of synthetic lethality in tumor cells producing 2HG: qHTS for the HT-1080-NT fibrosarcoma cell line | HT-1080-NT fibrosarcoma viability, CellTiter-Glo ATP luminescence, 48 h | Potency, µM (highest dose often 46.1 µM), without a hit: at the top dose activity, negative = less viability, most hits filed as cytotoxic | actives 1.6% (n = 360,000) | AID 686970, 2013;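 also: NT is the 2HG producing partner of a matched IDH1 knockdown line; potency is read from the fitted curve at half-maximal effect; 0% = DMSO-treated cells and -100% = media-only wells without cells; nearly all actives have a fitted effect of over 55% in size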
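HT-1080-NT fibrosarcoma cells (2HG-overproducing), 750 cells/well in RPMI with 5% FBS, dosed after 2 h and incubated 48 h at 37C. CellTiter-Glo luminescence normalized to DMSO and no-cell wells; concentration-response curves fitted and classed.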
HT1080 IDH1KD tx – qHTS for induction of synthetic lethality in tumor cells producing 2HG: qHTS for the HT-1080-IDH1KD cell line; AID 686971, 2013; Potency, µM (top dose mostly 46.1 µM), for inactives: at the top dose activity, negative = toxicity, most hits filed as cytotoxic; actives 2% (n = 360,000); HT-1080 IDH1 knockdown viability, ATP luminescence, 48 h;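 also: potency is read from the fitted curve at half-maximal effect; 0% = DMSO wells and -100% = cell-free medium wells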
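IDH1KD HT-1080 cells, 750/well, RPMI + 5% FBS; compound pinned after 2 h settling; 48 h, 37 °C; CellTiter-Glo luminescence; % activity normalised to DMSO and no-cell wells; curves fitted, classed by r2 and efficacy.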
IL1B secr inh – qHTS for Inhibitors of Inflammasome Signaling: IL-1-beta AlphaLISA Primary Screen; activity change, % at 57.5 µM; actives 4.7% (n = 360,000); AID 743279, 2014; THP-1 LPS/ATP IL-1B secretion, AlphaLISA, 16 h; active compounds read low; in the data active = activity change below about -50%; inconclusive = mostly about -30% to -49%
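THP-1 cells pretreated 1 hr with compounds (up to 57.5 uM final), then stimulated with LPS (250 ng/mL final) plus ATP (1.25 mM final); secreted IL-1B measured by AlphaLISA after 16 hr, decreased signal indicating inhibition.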
Active calls of the source: *; ? = inconclusive; nt = not tested or not shown. In the library only some 19% were active in any assay of this set; here they are far more common. Unless noted, calls follow the shape of the dose curve; as a rule, active = well fitted curve in the direction sought with a large enough effect; inconclusive = small, poorly fitted or top-dose-only effect, or another doubt; inactive = no such curve, though single readings can be large; an effect the other way counts as inactive or inconclusive. Unless noted, % is scaled to controls: 0 for no effect and ±100 for the full control effect.

SMILES | TDP1 cell CPT | DT40 TDP1 no CPT | HT1080NT lethal | HT1080 IDH1KD tx | IL1B secr inh
COc1cccc(CN2CCCC(c3nc(-c4ccncc4)ncc3-c3ccccc3)C2)c1O (stereo not drawn) | ? | 16.4µM* | nt | nt | nt
CCOC(=O)C1CCN(C(=O)Cn2nc(C)n3cccc3c2=O)CC1 | 6.8% | -9.3% | 5.5% | 8.4% | 4.1
CCCCn1c(N)c(N(CC(C)C)C(=O)c2ccc(C)c(S(=O)(=O)N3CCCCC3)c2)c(=O)[nH]c1=O | 2.1% | -11.9% | -12.2% | 0.2% | -25.8
COc1cccc(C(=O)OC(C)C(=O)Nc2ccc3c(c2)OCO3)c1 (stereo not drawn) | 13µM* | 8.2µM* | -7.9% | -4.7% | 27.7
CCOC(=O)CCP(=O)(O)C(O)c1ccccc1 (stereo not drawn) | ? | -23.9% | 15.6% | 15.4% | 22.0
COc1ccccc1OC1=NS(=O)(=O)c2ccccc21 | 20.6µM* | 13µM* | 5.3% | 10.6% | -1.2
N#C/C(=C\c1ccc(Sc2nc3ccccc3[nH]2)o1)c1ccccc1 | ? | 18.4µM* | ? | ? | -72.9*
CCOc1cc2sc(N3CCC(C(=O)NCCCN4CCCC4=O)CC3)nc2cc1Br | ? | ? | -0.4% | 0.3% | 9.3
O=[N+]([O-])c1cc([N+](=O)[O-])c(N2CCOCC2)cc1NCc1ccccc1 | 8.2µM* | 18.4µM* | -16.0% | -17.5% | 28.3
CN(C)c1ccc(NC(=O)CSc2nnc(-c3ccco3)c(-c3ccco3)n2)cc1 | ? | 16.4µM* | -12.9% | -26.4% | -13.6
Cc1ccc(-c2nc(CSCC(=O)N3CCOCC3)c(C)o2)cc1 | -2.6% | -15.7% | -2.7% | -6.4% | 18.3
O=c1c2ccccc2nnn1CSc1nnnn1-c1ccc(O)cc1 | -13.4% | ? | -19.9% | -8.5% | 9.6
Oc1ccc(Nc2nc(-c3cccs3)cs2)cc1 | -7.4% | 5.8% | 2.7% | 1.7% | -2.8
CCC(C)NC(=S)N(CCc1ccccc1)Cc1cc2cc(OC)c(OC)cc2[nH]c1=O (stereo not drawn) | ? | 18.4µM* | -13.8% | -16.5% | ?
COc1ccc(C(=O)/C=C/Nc2ccc(S(=O)(=O)Nc3cccc(C(C)=O)c3)cc2)cc1 | ? | 23.1µM* | -20.2% | -27.3% | -8.2
COc1ccc([C@H]2/C=C\CN(C(=O)c3ccc(C)cc3)[C@@H](C)C(=O)N2Cc2ccc(F)cc2)cc1 | ? | 20.6µM* | ? | ? | -5.6
Cc1ccc(S(=O)(=O)Nc2cc3c(C(=O)O)c(C)oc3c3ccccc23)c(C)c1 | -11.4% | -6.3% | -1.6% | -5.9% | 1.8
Fc1ccc(F)c(C2=NNC(=NCC3CCCO3)SC2)c1 (stereo not drawn) | 7.0% | 1.6% | 8.6% | 6.7% | 43.2
O=C1NC[C@H](Cc2ccccc2)N(CC2CCN(CCc3ccccc3)CC2)C1=O | 0.5% | -6.8% | 0.4% | 3.2% | -9.1
O=C(CN1C(=O)CCC1=O)Nc1ccc(Cc2ccc(NC(=O)CN3C(=O)CCC3=O)cc2)cc1 | 15.9% | 8.0% | -2.0% | 3.4% | -68.8*
O=C(Nc1ccc2oc(-c3ccccc3F)nc2c1)c1ncn[nH]1 | -12.2% | ? | 7.4% | 0.7% | -7.5
COc1cccc(NC(=O)Nc2ccc3c(c2)OCO3)c1 | 2.3% | 6.8% | 0.1% | -0.4% | -24.6
CCc1cccc(NC(=O)c2ccc3c(c2)c(C)c(C)n3Cc2ccc(F)cc2)c1 | 14.6µM* | ? | nt | nt | nt
C[C@@H]1CCCCO[C@H](CN(C)C(=O)Nc2ccc(F)cc2)[C@@H](C)CN([C@H](C)CO)C(=O)c2cc(NC(=O)c3ccccc3)ccc2O1 | ? | ? | -4.2% | -5.1% | -25.4
NC[C@H](Cc1ccccc1)NCCCCC1CCCCC1 | -23.2% | ? | 0.2% | 6.9% | -0.8
SMILES | TDP1 cell CPT | DT40 TDP1 no CPT | HT1080NT lethal | HT1080 IDH1KD tx | IL1B secr inh
CCC1CCCCN1C(=O)c1sc2nc(C)nc(N(CC)CC)c2c1C (stereo not drawn) | ? | 16.4µM* | -6.8% | 1.9% | 18.1
CC(C)c1ccc(-n2c(-c3ccccc3)c[n+]3c2CCc2ccccc2-3)cc1 | 0.0073µM* | 0.0326µM* | 8.2µM* | 7.31µM* | -114.1*
COC(=O)C1=C(C)N(Cc2ccccc2)C(=NCc2ccccc2)N[C@H]1c1cccc(F)c1 | 16.4µM* | 8.2µM* | -20.3% | -12.9% | 0.0
CCOc1cc(/C=N/n2c(C)nnc2C)ccc1O | 5.8% | 3.2% | 0.0% | 6.3% | -23.9
CCOc1ccccc1NC(=O)C(OC(=O)c1cnccn1)c1ccccc1 (stereo not drawn) | -12.7% | -14.6% | 10.0% | 2.3% | 1.7
CCNC(=O)C1(C)CCCN(Cc2csc(-c3ccc(Cl)cc3)n2)C1 (stereo not drawn) | -108.6% | -102.7% | 0.461µM* | ? | 0.0
CCOC(=O)c1sc2cccc(F)c2c1S(=O)(=O)NCc1ccccc1Cl | -26.7% | -18.5% | nt | nt | nt
CC(O)c1c(-c2ccccc2)nn(C)c1Cl (stereo not drawn) | -1.7% | ? | 8.4% | 11.3% | 0.0
Cc1ccccc1-c1nc(Nc2ccncc2)c2ccccc2n1 | -5.7% | -17.5% | nt | nt | nt
CCCCCCSc1cccc(-c2nc3ccccn3c2NCc2ccccc2)c1 | 16.4µM* | 16.4µM* | -2.5% | -15.8% | -29.7
C[C@@]12C(=O)N(Cc3ccccc3)CC(=O)N1[C@H]1c3cc(Cl)ccc3OC[C@@H]1[C@@H]2c1ccccc1 | ? | 18.4µM* | -6.9% | -4.9% | -27.9
O=C(NC1CC(=O)N(c2ccc(F)cc2)C1)c1ccc2c(c1)OCO2 (stereo not drawn) | -6.8% | -18.2% | nt | nt | nt
CN(C)S(=O)(=O)n1cc(/C=C(\NC(=O)c2ccccc2F)C(=O)NCCN2CCOCC2)c2ccccc21 | ? | 11.6µM* | 0.1% | 2.0% | -4.9
O=C(c1ccco1)N1N=C(c2cccs2)CC1c1ccccc1O (stereo not drawn) | 18.4µM* | 20.6µM* | -1.8% | ? | -12.4
COC(=O)c1sc(N2C(=O)C(O)=C(C(=O)c3ccc(C)o3)C2c2ccc(F)cc2)nc1C (stereo not drawn) | -13.3% | -28.1% | 18.5% | 1.6% | 23.8
C=CCN(c1ccccc1)S(=O)(=O)c1cccc(C(=O)NCC(c2ccccc2OC)N2CCCC2)c1 (stereo not drawn) | 18.4µM* | 18.4µM* | 23.1µM* | ? | ?
